# From PubChem BioAssay AID1469 (National Center for Advancing Translational Sciences (NCATS), 2008)
# The whole screen tested about 280,000 compounds, of which about 180 (0.064%) were called active. The entries come from a sample that favours actives as a whole. Unmarked numbers belong to inactive results. Calls come from the whole dose curve; as a rule, active = well fitted inhibition curve with a large enough effect; inconclusive = small, poorly fitted or top-dose-only effect, or effect the other way; inactive = flat fitted curve, though single readings scatter.
# Target: Thyroid hormone receptor beta (Homo sapiens) (UniProt P10828)
# Test: qHTS for Inhibitors of the Interaction of Thyroid Hormone Receptor and Steroid Receptor Coregulator 2; note: nearly all actives have a fitted effect of over 50% in size;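 for activity change, negative = inhibition: plate controls were bound peptide for no effect and peptide without receptor for full effect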
# Settings: TRbeta-SRC2 peptide binding, fluorescence polarization, receptor liganded with 1 µM T3; series mostly up to 201 µM; activity change, negative = inhibition: at the top concentration
# Text: NIH Molecular Libraries Probe Production Network [MLPCN]
# NIH Chemical Genomics Center [NCGC]
# Assay Provider: R. Kip Guy, St. Jude Children's Research Hospital
# Thyroid receptor (TR) regulates many homeostatic processes including basal metabolism, cardiovascular function, body weight, and lipid trafficking. TR modulators are potential therapeutics for obesity and hyperlipidemias but current thyroid analogs have undesirable side effects, particularly cardiac stimulation. To identify inhibitors that specifically prevent the interaction of TR with the steroid receptor coregulator 2 (SRC2), a fluorescence polarization assay was screened. This assay detects interaction of the ligand-binding domain of human TRb with a Texas Red labeled SRC2 peptide, corresponding to a 20 amino acid region of the nuclear receptor interaction domain (Arnold et al., 2006). Small molecule inhibitors that block the interaction of TR and SRC2 are detected by a decrease in fluorescence polarization.
# Arnold, L. A.; Estebanez-Perpina, E.; Togashi, M.; Shelat, A.; Ocasio, C. A.; McReynolds, A. C.; Nguyen, P.; Baxter, J. D.; Fletterick, R. J.; Webb, P.; Guy, R. K. A high-throughput screening method to identify small molecule inhibitors of thyroid hormone receptor coactivator binding. Sci STKE 2006, p 13.
# NCGC Assay Protocol Summary:
# For screening, 5 uL/well 0.6 uM TRb and 20 nM SRC2 Texas Red in protein buffer (20mM Tris hydrochloride, 100mM NaCl, 10% glycerol, 1mM EDTA, 0.01% NP-40, 1mM DTT, 1uM T3 and 5% DMSO) was dispensed into black solid 1536-well plates (Grenier) using a solenoid-based dispenser. Following transfer of 23 nL compound or DMSO vehicle by a pin tool, the plates were centrifuged 15 s at 1000 RPM and incubated 5 hr at ambient temperature. The plates were read by an Envision (Perkin Elmer) to detect fluorescence polarization of SRC2 Texas Red (555 nm excitation and 632 nm emission). Data were normalized to unbound (all components except TRb) and bound SRC2 Texas Red controls. In this assay, we provide % activity data for each concentration as well as potencies for the active compounds.
# Keywords: NIH Roadmap, MLPCN, MLI, MLSMR, qHTS, NCGC, qHTS, thyroid hormone receptor, steroid receptor coactivator, fluorescence polarization
# Potency is the fitted concentration of half-maximal effect.
# Thyroid hormone receptor beta (Homo sapiens), sequence (P10828 whole entry, looked up): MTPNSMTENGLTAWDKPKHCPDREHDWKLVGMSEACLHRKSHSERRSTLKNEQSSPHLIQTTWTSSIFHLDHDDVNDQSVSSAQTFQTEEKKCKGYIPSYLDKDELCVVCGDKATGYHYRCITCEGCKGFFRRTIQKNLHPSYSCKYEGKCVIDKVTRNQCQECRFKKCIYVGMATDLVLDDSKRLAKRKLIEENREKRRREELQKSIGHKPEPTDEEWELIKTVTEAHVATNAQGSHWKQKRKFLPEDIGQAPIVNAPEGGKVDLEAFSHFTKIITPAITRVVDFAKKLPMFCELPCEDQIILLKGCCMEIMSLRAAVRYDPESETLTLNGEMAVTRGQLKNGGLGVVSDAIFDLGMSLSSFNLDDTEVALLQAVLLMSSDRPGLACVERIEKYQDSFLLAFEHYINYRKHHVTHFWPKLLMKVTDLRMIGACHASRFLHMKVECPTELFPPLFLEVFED
SMILES,Potency,"activity change, negative = inhibition [%]"
CC[N+](C)(CC)CCC[n+]1c(-c2ccccc2)c2cc(N)ccc2c2ccc(N)cc21,44.7 µM (active),–
Oc1ccc(C2(c3ccc(O)cc3)c3ccccc3-c3ccccc32)cc1,–,1.29
CCOP(=O)(SC(C)CC)SC(C)CC (stereo not given),–,-2.05
[Ga]#[As],–,5.9
COc1nc(C)nc(NC(=O)NS(=O)(=O)c2ccccc2CCC(F)(F)F)n1,–,-2.66
